The values below come from PubChem BioAssay (NCATS).

Inconclusive results are not listed. Active and inactive are the calls of the source. Calls come from the whole dose curve; as a rule, active = well fitted inhibition curve with a large enough effect; inconclusive = small, poorly fitted or top-dose-only effect; inactive = flat fitted curve, though single readings scatter.

Experiment [1] concerns CRL-7250. The experiment in a line: Cytotoxic Profiling of Annotated Libraries Using Quantitative High-Throughput Screening (AID 1296008). Note: nearly all actives have a fitted effect of over 60% in size. The following applies: Five cell lines viability, CellTiter-Glo ATP luminescence, 48-72 h; max response: active compounds read low. The procedure, abridged:
(§1)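 Compounds were pin-transferred onto cells and incubated 48 or 72 hr at 37 degree Celsius, 95% humidity. CellTiter-Glo was added, plates sat 10 min at room temperature, then ATP-coupled luminescence was imaged as the viability read-out.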

For experiment [2], the system named is HEK293. The description is as above. The note with it: Five cell lines viability, CellTiter-Glo ATP luminescence, 48-72 h; max response: active compounds read low. The gist of the method:
as §1
% is set by controls: 0 for no effect and ±100 for the full control effect; potency is the fitted concentration of half-maximal effect.

Take `CC12CCC(=O)C=C1C(O)CC1C2C(O)CC2(C)C1CC[C@]2(O)C(=O)CO` (some centres undefined): the result in experiment [1] was inactive. The max response in experiment [2] is -5.89% (inactive).

Consider `CC(O)/C=C/C1(O)C(C)C(O[C@@H]2O[C@H](CO)[C@@H](O)[C@H](O)[C@H]2O)C(O)CC1(C)C` (some centres undefined), for which, in experiment [1], the max response is 0.975% (inactive). In addition, the result in experiment [2] was inactive.

In the case of `C[C@@]12CC[C@@H]3[C@@](CC[C@H]4[C@@]3(C)CCC[C@@]4(C)C(=O)O)(CC1=O)C2`, the max response in experiment [1] is -4.96% (inactive); in experiment [2], -6.36% (inactive).

Take `C/C(=C/CO)CC[C@@H]1[C@@](C)(O)CCC2C(C)(C)CCC[C@]21C` (some centres undefined): the max response in experiment [1] was 1.57% (inactive); in experiment [2], 4.02% (inactive).

As for `C=C1CC23CC1CCC2C12OC(=O)C(C)(CCC1O)C2C3C(=O)O` (centres undefined), in experiment [1], the compound was classed as inactive. Also, the max response in experiment [2] is 2.62% (inactive).

As for `CC(C)(C)c1cc(Br)cc([C@H](CC(=O)O)NC(=O)CNC(=O)c2cc(O)cc(NC3=NCC(O)CN3)c2)c1` (some centres undefined), the max response in experiment [1] is -6.62% (inactive); in experiment [2], -3.62% (inactive).

For `COc1ccc(CN2C(=O)C(=O)c3cc(S(=O)(=O)N4CCC[C@H]4COc4cccnc4)ccc32)cc1`, the call in experiment [1] and in experiment [2] was inactive.

Consider `C[C@@H]1CCC2C(C)(C)[C@H](O)CC[C@]2(C)[C@@]12Cc1c(O)cc3c(c1O2)CN([C@@H](CCC(=O)O)C(=O)O)C3=O` (some centres undefined), for which the call in experiment [1] and in experiment [2] was inactive.

As for `CC(=O)CCC1=C(C)C(O[C@@H]2O[C@H](CO)[C@@H](O)[C@H](O)[C@H]2O)C(O)CC1(C)C` (some centres undefined), the max response was -13.4% (inactive) in experiment [1] and 0.019% (inactive) in experiment [2].

As to `CC1=C(C(=O)O)/C(=C\CO[C@@H]2O[C@H](CO)[C@@H](O)[C@H](O)[C@H]2O)C(OC(=O)/C=C\c2ccc(O)cc2)C1` (some centres undefined), the max response in experiment [1] is 3.65% (inactive). The call in experiment [2] was inactive.

For `COc1cc(/C=C/CO)cc(OC)c1O[C@@H]1O[C@H](CO[C@@H]2O[C@H](CO)[C@@H](O)[C@H](O)[C@H]2O)[C@@H](O)[C@H](O)[C@H]1O`, the results for the max response in experiment [1] and in experiment [2] were 3.07% (inactive) and 1.54% (inactive), respectively.

On to `O=C(NCc1cccc(O)c1)c1cc2cc(F)ccc2[nH]1`, for which the max response in experiment [1] was 3.57% (inactive); in experiment [2], -13.7% (inactive).

In the case of `CC(=O)O[C@H]1CC[C@H](C)[C@@]2(C)[C@H](OC(C)=O)c3c(C)coc3C(=O)[C@H]12`, the max response in experiment [1] is -18.1% (inactive); in experiment [2], -27.7% (inactive).

Consider `COc1ccc(Cl)c(Nc2nc3ccccc3nc2NS(=O)(=O)c2cccc(NC(=O)C(C)(C)N)c2)c1`, for which the max response in experiment [1] is -18.5% (inactive); in experiment [2] it was -13.5% (inactive).

For `COc1cc(O)c([C@@H](CC(=O)N2CC(C)CC(C)C2)c2ccc3c(c2)OCO3)c(OC)c1` (some centres undefined), the max response in experiment [1] is -6.18% (inactive); in experiment [2], -5.89% (inactive).

Regarding `CCc1c(-c2ccccc2)c(-c2ccccc2)nn1-c1ccccc1-c1cccc(OCC(=O)O)c1`, the max response is -8.36% (inactive) in experiment [1] and -14.2% (inactive) in experiment [2].

Turning to `COc1ccc(-c2nc(-c3ccc(-c4cccc(Cl)c4)o3)[nH]c2-c2ccc(OC)cc2)cc1`, the compound was called inactive in experiment [1]. The Potency in experiment [2] is 20.6 µM (active).

With `CC1CC(=O)C2=C(CCC3(O)C(O)c4c(O)cccc4C(=O)C23O)C1` (centres undefined), the results for the max response in experiment [1] and in experiment [2] were -7.17% (inactive) and -13.5% (inactive), respectively.

For `COc1c2c(c(C)c3c1C(=O)OC3)OC1(C)CC(O)C34OC(OC)(OC3(C)C)C(O)CC4(C)C1C2` (centres undefined), in experiment [1], the outcome was inactive. The max response in experiment [2] is -9.65% (inactive).

`CC(=O)OC1C[C@]2(C)C(O)CC(C)=C[C@H](OC(=O)c3ccc(O)cc3)C2[C@]1(O)C(C)C` (some centres undefined): the max response in experiment [1] is 1.7% (inactive); in experiment [2], -3.03% (inactive).

In the case of `COc1cc2oc(-c3ccc(O)cc3O)cc2c(OC)c1CC=C(C)C`, the results for the max response in experiment [1] and in experiment [2] were -1.99% (inactive) and 3% (inactive), respectively.

For the compound `COC(=O)C1=CO[C@@H](O[C@@H]2O[C@H](CO)[C@@H](O)[C@H](O)[C@H]2O)[C@H]2[C@@H]1CC(OC)O[C@@H]2C` (some centres undefined), the result in experiment [1] was inactive. The max response in experiment [2] is 4.51% (inactive).

As to `Cc1cn(C2C=CC(CO)O2)c(=O)[nH]c1=O` (centres undefined), the max response in experiment [1] was -8.63% (inactive); in experiment [2], -22.8% (inactive).

Turning to `O=C(Nc1ccc(S(=O)(=O)Nc2nccs2)cc1)C(c1ccccc1)c1ccccc1`, the max response in experiment [1] was -0.59% (inactive); in experiment [2] it was -0.0195% (inactive).

`CN1CCN(c2ccc(C(=O)Nc3n[nH]c4ccc(Cc5cc(F)cc(F)c5)cc34)c(NC3CCOCC3)c2)CC1`: the Potency in experiment [1] was 20.9 µM (active); in experiment [2], 7.41 µM (active).

On to `C[C@]12C[C@@H](O)[C@@H]3C[C@@]1(O[C@@H]1O[C@H](CO)[C@@H](O)[C@H](O)[C@H]1O)[C@]3(COC(=O)c1ccccc1)C(=O)O2`, for which the max response in experiment [1] was -9.75% (inactive). In addition, in experiment [2], the result was inactive.

Consider `C=C1[C@@H]2CC[C@@H]3[C@@](CCC4C(C(=O)O)(C(=O)O)C[C@@H](O[C@@H]5O[C@H](CO)[C@@H](O)[C@H](O)[C@H]5OC(=O)CC(C)C)C[C@]43C)(C2)[C@H]1O` (some centres undefined), for which the max response in experiment [1] is -6.97% (inactive); in experiment [2] it was -0.701% (inactive).
